Only some compounds are listed: those with a hit (about 4% of all), similar ones and a draw of the others.
tim23-1 inh: inhibits growth of tim23-1 mutant yeast; S. cerevisiae tim23-1 growth, BacTiter-Glo luminescence, 24 h; inhibition, % at 20 µM; 1.3% of 330,000 active;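 active = growth inhibition of the mutant yeast at or above 50%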;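 also: temperature-sensitive mutant grown at 25 °C; plate controls were DMSO-treated mutant yeast for no effect and medium wells lacking yeast for full effect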
NALP3 yeast inh: inhibitors of NALP3 inflammasome in yeast; Yeast reconstituted NLRP3/ASC/caspase-1, beta-gal luminescence, 24 h; inhibition, % at 10 µM; 0.39% of 330,000 active;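 active = inhibition of 50% or more; inactive = inhibition below 50%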;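 also: plate controls were induced DMSO wells for no effect and uninduced yeast grown without galactose for full effect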
TIM10 inh: inhibits growth of TIM10 yeast strain; S. cerevisiae TIM10 strain growth, BacTiter-Glo luminescence, 24 h; inhibition, % at 10 µM; 1.4% of 330,000 active; AID 463195;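 active = inhibition of 40% or more at the single tested concentration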;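 also: wild-type TIM10 isogenic control strain grown at permissive 25 °C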
tim10-1 inh: tim10-1 yeast growth inhibition. S. cerevisiae tim10-1 ts strain growth, BacTiter-Glo, 24 h. inhibition, % at 20 µM. 2.2% of 330,000 active;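 active = inhibition of at least 40%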;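 also: mutant grown at 25 °C; 0% = DMSO wells with yeast and 100% = wells holding no yeast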
NALP1 yeast inh: inhibitors of NALP1 inflammasome in yeast; AID 2071; inhibition, % at 10 µM; S. cerevisiae NALP1/ASC/caspase-1 growth, X-gal OD620, 72 h; 0.61% of 280,000 active; in the data active = inhibition mostly above about 24%, no sharp cut-off; inactive = mostly below about 32%
tim10-1 confirm: tim10-1 yeast growth inhibition, confirmed. inhibition, % at 20 µM. 56% of 7,400 active. S. cerevisiae tim10-1 ts strain growth, BacTiter-Glo, 24 h. shares compounds with tim10-1 inh;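 active = inhibition of yeast growth at or above a set limit in either of two repeat tests at 20 µM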;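 also: tim10-1 mutant grown at permissive 25 °C to find synthetic lethal compounds; 0% = DMSO yeast wells and 100% = medium wells without yeast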
Active calls of the source: *.

What do the screens show for `CSCCC(NC(=O)OCc1ccccc1)C(=O)NCc1cccnc1` (centres undefined)?
tim23-1 inh: -1; NALP3 yeast inh: -6; TIM10 inh: -6; tim10-1 inh: 4; NALP1 yeast inh: 9

What do the screens show for `CCC(CC)C(=O)Nc1ccc(Cl)c(Cl)c1`?
tim23-1 inh: 33; NALP3 yeast inh: -25; TIM10 inh: 13; tim10-1 inh: 41*; NALP1 yeast inh: -9; tim10-1 confirm: 22

How did ClC1(Cl)CC1Cn1c(C2CC2)nc2ccccc21 (centres undefined) do in these assays?
tim23-1 inh: 9; NALP3 yeast inh: 8; TIM10 inh: 10; tim10-1 inh: 3; NALP1 yeast inh: 2

What do the screens show for `COc1ccc(-c2cc(C)no2)cc1S(=O)(=O)N(C)c1ccc(C)cc1`?
tim23-1 inh: 37; NALP3 yeast inh: 19; TIM10 inh: -22; tim10-1 inh: 45*; NALP1 yeast inh: 14; tim10-1 confirm: -32

What do the screens show for `C=CCN(C(=O)c1cccc(S(=O)(=O)N2CCN(C)CC2)c1)c1nc(-c2ccccc2)cs1`?
tim23-1 inh: 48; NALP3 yeast inh: 3; TIM10 inh: 31; tim10-1 inh: 50*; NALP1 yeast inh: 0; tim10-1 confirm: 41*

Results for O=S(=O)(NCCCSc1ccccc1)c1ccccc1F ?
tim23-1 inh: 48; NALP3 yeast inh: 41; TIM10 inh: 5; tim10-1 inh: 42*; NALP1 yeast inh: 21; tim10-1 confirm: 18

Results for CN(O)/C=C1\C(=O)Nc2ccccc21 ?
tim23-1 inh: 12; NALP3 yeast inh: 11; TIM10 inh: 1; tim10-1 inh: 0; NALP1 yeast inh: 1

Results for CCc1nnc(NC(=O)CCC(=O)Nc2ccc(OC)cc2OC)s1 ?
tim23-1 inh: 9; NALP3 yeast inh: 24; TIM10 inh: 17; tim10-1 inh: 11; NALP1 yeast inh: 24

Results for Cc1cc(C)c2nc(C(F)(F)F)c(C#N)c(N)c2c1 ?
tim23-1 inh: 11; NALP3 yeast inh: 25; TIM10 inh: 30; tim10-1 inh: 42*; NALP1 yeast inh: 3; tim10-1 confirm: 20

Results for CCOc1ccc(S(=O)(=O)N2CCN(c3ccccc3F)CC2)c2cccnc12 ?
tim23-1 inh: 33; NALP3 yeast inh: 13; TIM10 inh: 22; tim10-1 inh: 45*; NALP1 yeast inh: 37; tim10-1 confirm: 25

How did CC1CCN(C(=O)CCc2ccc(Oc3cc([N+](=O)[O-])cc([N+](=O)[O-])c3)cc2)CC1 do in these assays?
tim23-1 inh: 46; NALP3 yeast inh: 33; TIM10 inh: 29; tim10-1 inh: 51*; NALP1 yeast inh: -37; tim10-1 confirm: 41*

How did COCCCNC(=S)N1CCC(C(=O)c2ccc(Cl)cc2)CC1 do in these assays?
tim23-1 inh: 24; NALP3 yeast inh: 19; TIM10 inh: -7; tim10-1 inh: 10; NALP1 yeast inh: -31

Results for CC(C)(C)c1ccc(OCC(O)CSc2ncn[nH]2)cc1 (centres undefined) ?
tim23-1 inh: 19; NALP3 yeast inh: 11; TIM10 inh: -2; tim10-1 inh: 19; NALP1 yeast inh: 16

Results for O=C(COc1cc2oc(=O)cc(-c3ccccc3)c2cc1Cl)NCc1ccccn1 ?
tim23-1 inh: -10; NALP3 yeast inh: 5; TIM10 inh: -24; tim10-1 inh: 42*; NALP1 yeast inh: 17; tim10-1 confirm: -58

How did CCOc1ccc(S(=O)(=O)N2CCN(CC(O)COc3cccc([N+](=O)[O-])c3)CC2)cc1 (centres undefined) do in these assays?
tim23-1 inh: 19; NALP3 yeast inh: 3; TIM10 inh: 28; tim10-1 inh: 44*; NALP1 yeast inh: 0; tim10-1 confirm: 8

Results for COc1ccc(C(=O)[C@@H]2CC[C@](C)(C(=O)O)C2(C)C)cc1 ?
tim23-1 inh: 16; NALP3 yeast inh: -6; TIM10 inh: 16; tim10-1 inh: 19

How did COc1ccc(S(=O)(=O)NCC(=O)N(Cc2ccco2)C(C(=O)NC(C)(C)C)C(C)C)cc1 (centres undefined) do in these assays?
tim23-1 inh: 26; NALP3 yeast inh: 7; TIM10 inh: -4; tim10-1 inh: 18; NALP1 yeast inh: -2
